From PubChem BioAssay
FLuc modulator: qHTS profiling assay for firefly luciferase inhibitor/activator using purifed enzyme and Km concentrations of substrates (counterscreen for miR-21 project) | Potency, µM (highest dose often 57.5 µM), without a hit: at the highest dose activity change, negative = inhibition, actives largely listed as inhibitors | hit rate 6.9% among 360,000 | purified FLuc, Km substrates, luminescence inhibition;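 also: plate controls were vehicle for no effect and reference inhibitor for full effect; nearly all actives have a fitted effect of over 55% in size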
Target sequence (P08659 whole entry, looked up): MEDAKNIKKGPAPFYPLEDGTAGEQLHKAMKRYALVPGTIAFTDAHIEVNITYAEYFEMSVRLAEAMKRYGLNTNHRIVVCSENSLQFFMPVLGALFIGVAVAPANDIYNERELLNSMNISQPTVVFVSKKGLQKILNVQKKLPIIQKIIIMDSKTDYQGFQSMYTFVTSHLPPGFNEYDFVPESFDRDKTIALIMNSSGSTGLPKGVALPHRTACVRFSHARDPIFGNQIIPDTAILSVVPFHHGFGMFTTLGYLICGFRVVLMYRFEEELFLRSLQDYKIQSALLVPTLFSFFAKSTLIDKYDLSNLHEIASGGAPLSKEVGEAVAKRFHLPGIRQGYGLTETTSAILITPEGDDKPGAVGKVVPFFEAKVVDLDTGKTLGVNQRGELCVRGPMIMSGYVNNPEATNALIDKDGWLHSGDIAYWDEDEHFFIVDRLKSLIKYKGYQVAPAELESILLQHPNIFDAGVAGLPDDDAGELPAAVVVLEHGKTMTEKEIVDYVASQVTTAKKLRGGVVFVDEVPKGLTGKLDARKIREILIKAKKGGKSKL
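Biochemical qHTS of compounds, final roughly 60 µM downward over six points, against 10 nM purified firefly luciferase using Km concentrations of substrates (10 uM D-luciferin, 10 uM ATP) in Tris acetate pH 7.5 buffer; luminescence output.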
Rab9 prom act: qHTS Assay for Rab9 Promoter Activators | Huh7 Rab9 promoter-luciferase reporter, luminescence, 24 h | Potency, µM (doses to about 9.22 µM), without a hit: at the highest dose activation, negative = inhibition, most hits filed as activators | hit rate 2.8% among 320,000; also: % of control where 0% means no effect; nearly all actives have a fitted effect of over 60% in size
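Quantitative HTS format; Huh7 Rab9-luciferase reporter cells (1500/well) receive compound 2 h post-plating, incubate 24 h at 37 °C, then get luciferase reagent for 10 min before luminescence reading.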
SMN2 splice up: qHTS Assay for Enhancers of SMN2 Splice Variant Expression. HEK293 SMN2-luciferase splicing reporter, luminescence, 30-36 h. Potency, µM (doses to about 46.1 µM), for the others: top-dose activity change, positive = activation, hits mostly activators. hit rate 2.8% among 210,000. AID 1458, 2008; also: % of control where 0% means no effect; nearly all actives have a fitted effect of over 55% in size
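HEK293 cells carry an SMN2 […]–luciferase reporter in which exon 7 inclusion puts luciferase in frame. Cells were plated 10-12 h before compound addition, then incubated 30-36 h at 37C. ONE-Glo luminescence was read; sodium butyrate at 4.5 mM final served as control.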
ELG1 genotoxic: qHTS screen for small molecules that induce genotoxicity in human embryonic kidney (HEK293T) cells expressing luciferase-tagged ELG1; hit rate 1.3% among 330,000; Potency, µM (titrated, usually from 46 µM), inactives show at the highest dose activity change, positive = activation, hits mostly activators; HEK293T ELG1-luciferase reporter, luminescence, 16 h; AID 504466, 2011; also: % of control where 0% means no effect; nearly all actives have a fitted effect of over 60% in size
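Quantitative HTS format in 1536-well plates. HEK293T ELG1-luciferase reporter cells receive test compound and are incubated 16 hr at 37 °C, 5% CO2; ONE-Glo added, 30 min room temperature, then luminescence read.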
NPC1 prom act: qHTS Assay for NPC1 Promoter Activators. hit rate 2.4% among 320,000. Potency, µM (titrated, usually from 9.22 µM), for the others: at the highest dose activation, most hits filed as activators. Huh7 NPC1 promoter luciferase reporter, 24 h. AID 485313, 2010; also: % of control where 0% means no effect; nearly all actives have a fitted effect of over 60% in size
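Stably transfected Huh7 (NPC1 promoter→luciferase), 1500 cells/well in Opti-MEM + 10% FBS, 2 h settle, then compound 24 h at 37 °C. Luminescence after 10 min with Amplite reagent.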
Active calls of the source: *; ? = inconclusive; . = not tested or not shown; [ ] = dose if it differs, or a comment. Rows were chosen to be rich in hits. Some 7.4% of all compounds tested hit in one or more screens of this group. Calls follow the shape of the dose curve; as a rule, active = well fitted curve in the direction sought with a large enough effect; inconclusive = small, poorly fitted or top-dose-only effect, or another doubt; inactive = no such curve, though single readings can be large; an effect the other way counts as inactive or inconclusive. Potency is read from the fitted curve at half-maximal effect.

SMILES | FLuc modulator | Rab9 prom act | SMN2 splice up | ELG1 genotoxic | NPC1 prom act
COc1ccc(NC(=O)COC(=O)CCCOc2ccc(Cl)cc2Cl)cc1 | ? | -1.9% | 16.0% | 3.6% | 2.1%
O=C(O)CCc1nn2c3ccccc3nc2n(Cc2ccccc2)c1=O | -10.1% | -0.3% | -21.5% | -2.0% | 0.0%
CN(C)S(=O)(=O)c1cccc(C(=O)N=C2N=C3C=CC(Cl)=CN3Cc3ccccc32)c1 | 16.9µM* | 3.55µM* | . | ? | 2.51µM*
COc1cccc(Nc2nnc(SCC(=O)Nc3sccc3C(N)=O)s2)c1 | 10.7µM* | -1.5% | -17.7% | -22.3% | 0.9%
c1ccc(-c2csc(Nc3cccnc3)n2)nc1 | 19µM* | ? | ? | ? | ?
Nc1cc(-c2ccc(Br)cc2)[nH]n1 | ? | 15.7% | -2.1% | -2.2% | 18.4%
CCCc1ccc(OCC(=O)NNC(=O)c2cccnc2)cc1 | ? | -2.6% | -4.0% | 0.5% | -1.2%
CSc1nc2ccc(Br)cc2[nH]1 | -5.6% | -0.1% | -28.1% | -5.0% | -3.1%
Cc1cc(-c2ccc(Br)cc2)n[nH]1 | 19µM* | ? | ? | ? | ?
O=C(c1ccncc1)N1CCC2(CCCN(c3ncccn3)C2)CC1 | . | . | -16.3% | . | .
COC(=O)c1cn(NC(=O)Cn2nc([N+](=O)[O-])c(Br)c2C)c(=O)c2ccccc12 | ? | -2.3% | 3.8% | -0.3% | -33.2%
CCCCC(=O)Nc1cc(C(=O)NCCc2ccccc2)ccc1Cl | -4.2% | 2.51µM* | 7.94µM* | ? | 2.24µM*
CCOC(=O)c1cccc(NC(=O)/C=C/c2ccc3c(c2)OCO3)c1 | 1.9µM* | 0.316µM* | ? | ? | 0.316µM*
O=C(COC(=O)c1ccco1)NCCc1ccc(Cl)cc1 | 1.2% | -4.4% | . | 0.2% | 1.1%
Cc1nn(-c2ccccc2)c(Cl)c1C(=O)Nc1ccc(N2CCOCC2)cc1 | -14.3% | -0.2% | -6.1% | -7.2% | 0.7%
Cn1cccc1-c1cc(C(=O)N/N=C/c2ccccc2Cl)[nH]n1 | 19µM* | ? | . | ? | ?
Cn1c(-c2ccncc2)nc2ccccc21 | 6.0% | 0.0% | . | 7.3% | 0.0%
O=C(NC1=NCCS1)c1ccc(C(F)(F)F)cc1 | 10.7µM* | 15.1%[1.84 µM] | . | ? | 2.82µM*
COc1ccc(-n2nc3cc(C)c(NC(=O)c4ccc(C)cc4C)cc3n2)cc1Cl | -2.2% | . | 4.0% | . | .
O=C(N[C@H]1CC1c1ccccc1)c1ccc([N+](=O)[O-])cc1 (stereo partly specified) | 5.36µM* | 0.708µM* | . | ? | 1.12µM*
CCOC(=O)c1c(NC(=O)c2cc3ccccc3c(=O)o2)sc2c1CCC(C(C)(C)C)C2 (stereo unspecified) | 16.9µM* | . | -3.7% | . | .
Fc1cccc2sc(Nc3nc4cc5c(cc4s3)OCO5)nc12 | 4.26µM* | 3.16µM* | 5.01µM* | 7.31µM* | 3.98µM*
COc1ccc(-c2cn3cc(C)ccc3n2)cc1Br | 0.477µM* | 1.26µM* | 2.24µM* | ? | 0.891µM*
O=C(NCc1cccnc1)Nc1cccc(Cl)c1 | -2.1% | 15.2% | . | 7.8% | 11.2%
O=C(O)c1cccc(Nc2nc(Nc3ccccc3)nc(N3CCCC3)n2)c1 | ? | ? | 4.1% | -8.9% | 3.16µM*
SMILES | FLuc modulator | Rab9 prom act | SMN2 splice up | ELG1 genotoxic | NPC1 prom act
COC(/C=C/Nc1ccc(OC)cc1)=C(C#N)C#N | -0.9% | -24.1% | 12.5% | -0.4% | -5.9%
Cc1cccc(NC(=O)c2ccc3c(c2)C(=O)N(c2ccccc2C)C3=O)n1 | ? | 2.3% | . | -0.4% | 16.3%
Cc1ccc(OCC(=O)Nc2cccc(S(=O)(=O)NC3=NCCCCC3)c2)cc1C | 15.1µM* | -0.7% | . | -4.9% | -0.3%
Cc1cccc(C(C)C)c1NC(=O)c1ccc2c(c1)CCN2S(C)(=O)=O | -1.8% | . | -26.9% | . | .
CC(=O)c1cnc2c(-c3ccccc3)cnn2c1C | ? | 9.5% | -2.8% | ? | 13.2%
Cc1c(C)c2c(cc(C)c3c(-c4ccc(Br)cc4)coc32)oc1=O | -6.4% | . | -7.8% | . | .
CCCCc1nnc(NC(=O)CC(=O)Nc2ccccc2C(=O)O)s1 | 16.9µM* | -0.9% | -13.5% | 1.8% | 9.6%
CCCOc1cccc(C2c3c(oc4ccc(F)cc4c3=O)C(=O)N2CCCN2CCOCC2)c1 (stereo unspecified) | 1.6% | . | 4.6% | . | .
COc1ccc(CNC(=O)CN(C(=O)CCC(=O)Nc2ccccn2)c2cccc(C)c2C)cc1 | 0.2% | 0.7% | . | -7.9% | -0.9%
COc1cc(C(=O)NCC(c2cccnc2)N2CCc3ccccc3C2)cc(OC)c1OC (stereo unspecified) | -0.2% | . | . | . | .
COc1cc(OC)cc(C(=O)Nc2nc3ccccc3[nH]2)c1 | 10.7µM* | ? | ? | ? | 20.8%
Cc1nn(Cc2c(Cl)cccc2Cl)c(C)c1NC(=O)c1cc(C(C)C)on1 | -0.6% | 0.0% | 3.55µM* | -4.1% | 1.0%
Cc1cc(C(=O)Nc2ccccc2C(=O)O)ccc1NC(=O)COc1cccc([N+](=O)[O-])c1 | 23.9µM* | -2.7% | . | 2.7% | -1.4%
Cc1ccc(CNC(=O)CN2CCCN(Cc3ccc(F)cc3)S2(=O)=O)cc1 | 4.7% | . | . | . | .
COc1ccccc1/C=C/C=N/n1c(-c2ccncc2)n[nH]c1=S | 12µM* | 1.6% | 14.7% | 3.1% | -3.6%
Cc1cc(NC(=O)c2ccccc2)sc1C | 3.38µM* | . | 11.2µM* | . | .
CC[n+]1c(/C=C/c2ccc(OC)c(OC)c2)ccc2ccccc21 | 3.38µM* | 4.5% | . | 10.3µM* | 14.5%
Clc1ccc(-c2csc(N/N=C/c3cccnc3)n2)c(Cl)c1 | -17.3% | -8.5% | -53.5% | 6.7% | -3.5%
CC12COC3(C(=O)Nc4ccc5ccccc5c4)CC1CCC32C (stereo unspecified) | 15.1µM* | ? | 11.2µM* | ? | ?
COc1ccc(NC(=O)CSc2nc3ccccc3n2-c2ccccc2)c([N+](=O)[O-])c1 | -0.8% | -8.0% | -14.2% | 0.4% | -4.0%
COc1cccc(C(=O)Nc2cc(C(=O)NCCc3ccccc3)ccc2Cl)c1 | -17.7% | 13.4% | 11.2µM* | ? | 9.2%
COc1ccccc1CNC(=O)COC(=O)c1cccnc1SCC(=O)NCc1ccccc1OC | ? | ? | 1.4% | -6.6% | 16.4%
Fc1cc(F)c2nc(Nc3nc4cc5c(cc4s3)OCO5)sc2c1 | ? | ? | 17.8µM* | ? | ?
COc1ccc(-c2cc3nc(CCl)[nH]c(=O)c3s2)cc1 | 0.12µM* | ? | . | ? | ?
Cc1cc(NC(=O)c2cccc([N+](=O)[O-])c2)no1 | -0.2% | 0.1% | . | 6.2% | -1.6%
